Assay results published in PubChem BioAssay AID686979 (National Center for Advancing Translational Sciences (NCATS), 2013).
Hit rate of the full screen: of about 420,000 compounds, about 50,000 (12%) were called active. Inconclusive results (about 26%) are left out. The entries come from a sample that favours actives as a whole. Values without a mark were called inactive. Calls follow the shape of the dose curve; as a rule, active = well fitted inhibition curve with a large enough effect; inconclusive = small, poorly fitted or top-dose-only effect; inactive = flat fitted curve, though single readings scatter.

Assay: qHTS for Inhibitors of human tyrosyl-DNA phosphodiesterase 1 (TDP1): qHTS in cells in presence of CPT; also: nearly all actives have a fitted effect of over 55% in size
Settings: chicken DT40 Tdp1-/-;hTDP1 cells + 20 nM CPT, ATP luminescence, 48 h; series mostly up to 46.2 µM; activity change, negative = growth inhibition: at the top concentration
Outline: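 Cell growth measured by CellTiter-Glo luminescence after a minimum 48 h, 37 C compound exposure with 20 nM CPT in Tdp1-knockout DT40 cells stably expressing hTDP1, seeded 400/well; qHTS titration format.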
% is scaled to controls: 0 for no effect and ±100 for the full control effect; potency is read from the fitted curve at half-maximal effect.

Row | SMILES | activity change, negative = growth inhibition | Potency
1 | COc1ccc(CCNc2nc(C)cc(C)n2)cc1OC | 1.65% | 
2 | O=C(NCCc1ccccc1)Oc1ccc(Cl)cc1 | -2.55% | 
3 | COc1cc(OC)cc(C(=O)Nc2ccc(-c3nc4ccccc4o3)c(O)c2)c1 |  | 18.4 µM (active)
4 | O=S(=O)(c1ccc(Br)cc1)n1ccc2ccccc21 |  | 13 µM (active)
5 | O=C(O)c1ccc(CSc2nc3cccnc3n2Cc2cccc(F)c2)cc1 | -1.39% | 
6 | CNC(=O)COC(=O)c1cc(-c2ccc(OC)cc2)nc2ccccc12 | -3.71% | 
7 | Cc1cccc(N=Nc2c(O)[nH]c3ccc(F)cc23)c1 | -19.6% | 
8 | Cc1ccc(S(=O)(=O)c2c[nH]c3ccc(Cl)cc3c2=O)cc1 | 29.4% | 
9 | C[C@H](NC(=O)OC(C)(C)C)c1nnc(SCC(N)=O)o1 |  | inactive
10 | Cc1ccc2oc(=O)c3cnn(CC(=O)N4CCN(c5cccc(Cl)c5)CC4)c3c2c1 | -20.3% | 
11 | CCCNC(=O)C1(C)CCCN(Cc2c(C)nn(-c3ccccc3)c2C)C1 (configuration not stated) | -11.8% | 
12 | CCSc1nsc(NC(=O)Nc2ccccc2OC)n1 | -1.09% | 
13 | O=C(NCc1ccncc1)C(=O)NCC1OCCN1S(=O)(=O)c1ccc(Br)cc1 (configuration not stated) | -13.7% | 
14 | CCCCCCCC/C=C\CCCCCCCC(=O)OC[C@H](CO)OC(C)=O | 0.476% [at 4.12 µM] | 
15 | c1cncc(-c2nnc3n2C2(CCCCC2)Cc2ccccc2-3)c1 | -13.9% | 
16 | CCOc1ccc(-c2nc(C)sc2CC(=O)O)cc1 | -19.3% | 
17 | O=C(Nc1ccc(O)cc1)c1ccc(NC(=O)c2ccco2)cc1 | -8.54% | 
18 | O=C1C(c2ccccn2)=[N+]([O-])c2ccccc21 | -28.8% | 
19 | Cc1ccn(CC(=O)N2N=C(C(F)F)CC2(O)C(F)F)n1 (configuration not stated) | -25.3% | 
20 | Cc1ccc(-c2cc(=O)c3ccc(Cl)cc3[nH]2)cc1 | -0.276% | 
21 | COCCNC(=O)CSc1nc2sccc2c(=O)n1-c1ccccc1 | -4.25% | 
22 | CC(C)C[C@@H]1COc2cc(N3CCC[C@@H]3CO)ccc2S(=O)(=O)N1 | -16.9% | 
23 | COc1cc(/C=C/C(=O)OCC(=O)Nc2cccc(Oc3ccccc3)c2)ccc1O | -24.9% | 
24 | COc1ccccc1N1CCN(/N=C/c2ccc(O)cc2O)CC1 | -23.9% | 
25 | CC(C)c1ccc(NC(=O)Cn2nnc(C(=O)NCCc3ccccc3)c2N)cc1 | 9.46% | 
26 | CCn1c(/C=C/c2ccc([N+](=O)[O-])o2)nc2ccccc2c1=O |  | 1.3 µM (active)

Row | SMILES | activity change, negative = growth inhibition | Potency
27 | Cc1cc(C(=O)NCC2Cc3cccc(-c4cncnc4)c3O2)c(C)o1 (configuration not stated) | 6.48% [at 9.04 µM] | 
28 | COc1ccc(-n2c(SCC(=O)NCc3cccs3)nnc2-c2ccoc2C)cc1 | -25.9% | 
29 | N#C/C(=C\c1ccc(O)c(O)c1)C(=O)NCc1ccccc1 |  | 29.9 µM (active)
30 | CCc1ccc(NC(=O)CS(=O)CC(=O)N2CCN(c3ccccc3F)CC2)cc1 (configuration not stated) | 3.72% | 
31 | COc1ccc(-n2c(Cc3cccn3C)nnc2SCC(=O)Nc2cc(C)cc(C)c2)cc1 | 2.23% | 
32 | Cc1nnc(NC(=O)Cn2c(=O)sc3ccccc32)s1 | 9.47% | 
33 | COCCSc1nnc(NC(=O)CCS(=O)(=O)Cc2ccccc2)s1 | -26.5% | 
34 | COC(=O)[C@]1(C)CCC[C@@]2(C)C3CC[C@]4(OC(C)=O)C[C@@]3(CCC21)CC4=NO (some centres not stated) |  | 16.4 µM (active)
35 | CCOc1ccc(CCNC(=O)c2cc3c(=O)n(C)c4ccccc4c3n2C)cc1 |  | 20.6 µM (active)
36 | Cc1ccc2nc(-c3ccc(Br)cc3)cn2c1 | 1.32% | 
37 | COc1cc(C=O)c(Br)cc1OCC(=O)NCc1ccccc1 | -6% | 
38 | COc1ccc(CNC2CCCCC2)cc1 | -19.1% | 
39 | CN(C)S(=O)(=O)c1ccc(N/C=C(\[N+](=O)[O-])S(=O)(=O)c2ccccc2)cc1 | 0.564% | 
40 | CC(=O)Nc1ccc(S(=O)(=O)Nc2ccc(N3CCCCC3)cc2)cc1 |  | 4.61 µM (active)
41 | CN(C)CCCNC(=O)c1ccc2[nH]c3ccccc3c2c1 | 1.83% | 
42 | COc1cc2c(cc1OC)C(c1ccccc1Br)NC(=O)C2 (configuration not stated) | -11.7% | 
43 | O=C(/C=C/c1c(F)cccc1Cl)Nc1nn[nH]n1 | 10.1% | 
44 | c1ccc(Cc2ccc(OCCn3ccnc3)cc2)cc1 |  | 20.6 µM (active)
45 | COc1ccc(N(CC(=O)NC2CCCC2)C(=O)CS(=O)CC(=O)Nc2ccc3c(c2)OCO3)cc1 (configuration not stated) | -3.24% | 
46 | Cc1cc2nnc(SCC(=O)N3CCN(c4ccccc4)CC3)n2c(N)n1 | -13.6% | 
47 | Nc1cc(=O)c2[nH]cnc2[nH]1 | 1.53% | 
48 | COC(=O)c1cccc(-n2[nH]nnc2=S)c1 | -28.1% | 
49 | C=CCOc1cccc(CNCc2cccnc2)c1 | -0.189% | 
50 | Cc1ccccc1OCCOc1ccc([N+](=O)[O-])cc1/C=N/n1cnnc1 |  | 1.16 µM (active)
51 | COc1ccccc1N1CCN(C(=O)C(=O)N/N=C/c2ccccc2F)CC1 | -7.99% | 
52 | C=CCN1C(=O)C(O)(CC(=O)c2ccc(Cl)cc2)c2ccccc21 (configuration not stated) |  | 18.4 µM (active)
